Experimental findings from the antibiotic and cytotoxicity screens of Wong et al. (2023) are described below.

About 3,300 (8.5%) of roughly 39,000 compounds were called active. Many of the other results were omitted from the sample, so actives are more common in it than they were.

The assay concerns HepG2. The assay can be described thus: cytotoxicity call (relative viability < 0.9). As to conditions: 10 µM.
Consider `C[C@@H]1CCCCO[C@H](CN(C)S(=O)(=O)c2ccc(F)cc2)[C@@H](C)CN([C@H](C)CO)C(=O)c2cc(NS(C)(=O)=O)ccc2O1`, for which the cytotoxicity call was “inactive”.

In the case of `C[C@@H]1CN([C@H](C)CO)S(=O)(=O)c2ccc(C#CC3(O)CCCC3)cc2O[C@@H]1CN(C)C(=O)Nc1ccccc1`, the cytotoxicity call is “active”.

In the case of `CC(=O)N[C@@H](Cc1ccccc1)C(=O)O`, the cytotoxicity call is “inactive”.

With `Cc1ccc(S(=O)(=O)Nc2ccc3c(c2)C(=O)N([C@H](C)CO)C[C@H](C)[C@@H](CN(C)C(=O)Nc2ccc4c(c2)OCO4)OCCCC[C@@H](C)O3)cc1`, the cytotoxicity call was “inactive”.

Regarding `Cc1noc(C)c1NC(=O)Nc1cccc2c1O[C@@H](CN(C)S(=O)(=O)c1cn(C)cn1)[C@@H](C)CN([C@@H](C)CO)C2=O`, the cytotoxicity call was “inactive”.

For the compound `CN1C(=O)c2cc(NC(=O)C3CCOCC3)ccc2OC[C@H]2O[C@H](CC(=O)NCc3ccccc3F)CC[C@H]21`, the cytotoxicity call was “inactive”.

Take `COc1ccc(NC(=O)Nc2ccc3c(c2)C(=O)N([C@H](C)CO)C[C@@H](C)[C@@H](CN(C)Cc2ccccc2)OCCCC[C@@H](C)O3)cc1`: the cytotoxicity call was “inactive”.

For `C[C@H](CO)N1C[C@H](C)[C@@H](CN(C)C(=O)Nc2ccc(F)cc2)OCCCC[C@H](C)Oc2ccc(NC(=O)Nc3ccc(C(F)(F)F)cc3)cc2C1=O`, the cytotoxicity call is “inactive”.

Regarding `Cc1noc(C)c1NC(=O)Nc1ccc2c(c1)C(=O)N([C@@H](C)CO)C[C@H](C)[C@@H](CN(C)S(=O)(=O)c1cccs1)OCCCC[C@H](C)O2`, the cytotoxicity call was “inactive”.

`CN(C)C(=O)c1ccc(-c2cccc(-c3nc(C(=O)NC4CCC4)cc4c3[C@H](CCO)N([S@@](=O)C(C)(C)C)C4)c2)cc1`: the cytotoxicity call was “inactive”.

As to `C[C@@H]1CCCCO[C@H](CN(C)C(=O)C2CCCCC2)[C@@H](C)CN([C@H](C)CO)C(=O)c2cc(NC(=O)Nc3ccc(C(F)(F)F)cc3)ccc2O1`, the cytotoxicity call was “inactive”.

Consider `C[C@H]1CCCCO[C@@H](CN(C)Cc2ccc3c(c2)OCO3)[C@@H](C)CN([C@@H](C)CO)C(=O)c2cc(NC(=O)Nc3ccc4c(c3)OCO4)ccc2O1`, for which the cytotoxicity call was “inactive”.

Take `C[C@@H]1CN([C@@H](C)CO)C(=O)c2cc(/C=C/c3ccccc3)cnc2O[C@@H]1CN(C)C(=O)CN1CCOCC1`: the cytotoxicity call is “inactive”.

For the compound `Cn1c(=O)cnn(CCCCN2CCN(c3ncccn3)CC2)c1=O`, the cytotoxicity call was “inactive”.

On to `CO[C@@H]1CN(C)C(=O)c2ccc(NC(=O)C3CCOCC3)cc2OC[C@H](C)N(Cc2cccnc2)C[C@@H]1C`, for which the cytotoxicity call is “inactive”.

With `CCCNC(=O)c1cc2c(c(-c3cccc(-c4ccc(F)cc4)c3)n1)[C@@H](CCO)N([S@](=O)C(C)(C)C)C2`, the cytotoxicity call was “inactive”.

As for `C[C@@H]1CCCCO[C@@H](CN(C)C)[C@H](C)CN([C@@H](C)CO)C(=O)c2cc(NC(=O)Nc3ccc(C(F)(F)F)cc3)ccc2O1`, the cytotoxicity call is “inactive”.

`COc1ccc(CN(C)C[C@@H]2OCCCC[C@H](C)Oc3ccc(NC(=O)Nc4ccccc4)cc3C(=O)N([C@H](C)CO)C[C@H]2C)cc1`: the cytotoxicity call is “inactive”.

Consider `COc1ccc2cc1Oc1ccc(cc1)CC1c3c(cc4c(c3Oc3cc5c(cc3OC)CCN(C)C5C2)OCO4)CCN1C` (stereo not given), for which the cytotoxicity call is “active”.

For the compound `C[C@@H]1CN([C@@H](C)CO)C(=O)Cc2cc(NC(=O)CCC(F)(F)F)ccc2O[C@H]1CN(C)Cc1ccc(-c2ccccc2)cc1`, the cytotoxicity call was “inactive”.

As for `C[C@@H]1CCCCO[C@@H](CN(C)C(=O)NC2CCCCC2)[C@H](C)CN([C@@H](C)CO)C(=O)c2cc(NC(=O)c3ccccc3)ccc2O1`, the cytotoxicity call is “inactive”.

`COc1ccc(NC(=O)Nc2ccc3c(c2)C(=O)N([C@@H](C)CO)C[C@H](C)[C@H](CN(C)C(=O)C2CCCCC2)OCCCC[C@H](C)O3)cc1`: the cytotoxicity call is “active”.

As to `C[C@H]1CN([C@@H](C)CO)C(=O)c2cc(NC(=O)Nc3ccc(C(F)(F)F)cc3)ccc2O[C@H]1CN(C)Cc1ccncc1`, the cytotoxicity call was “inactive”.

`O=C1CN(S(=O)(=O)Cc2ccccc2)C[C@@H]2[C@@H](c3ccc(C#Cc4cccc(F)c4)cc3)[C@H](CO)N12`: the cytotoxicity call is “inactive”.

As for `Cc1ccc(F)cc1NC(=O)CN`, the cytotoxicity call was “inactive”.

Regarding `C[C@H](CO)N1C[C@H](C)[C@@H](CN(C)C(=O)Cc2ccccc2)OCCCC[C@H](C)Oc2ccc(NS(=O)(=O)c3ccc(F)cc3)cc2C1=O`, the cytotoxicity call was “inactive”.

Regarding `C[C@@H]1CN([C@@H](C)CO)C(=O)c2cc(NC(=O)NC3CCCCC3)ccc2O[C@@H]1CN(C)S(C)(=O)=O`, the cytotoxicity call was “inactive”.

In the case of `Cn1cnc(CCNC(=O)C[C@@H]2CC[C@@H]3[C@H](COC[C@H](O)CN3C(=O)Nc3ccc(Cl)cc3)O2)c1`, the cytotoxicity call was “inactive”.

Turning to `C[C@@H]1CN([C@H](C)CO)C(=O)c2cc(NC(=O)Nc3ccc(F)cc3)ccc2O[C@@H](C)CCCCO[C@@H]1CN(C)CC1CCCCC1`, the cytotoxicity call was “active”.

As to `C[C@@H]1CN([C@@H](C)CO)C(=O)c2cc(NS(=O)(=O)c3cn(C)cn3)ccc2O[C@@H](C)CCCCO[C@@H]1CN(C)C(=O)Nc1cccc2ccccc12`, the cytotoxicity call is “active”.

For the compound `C[C@H]1CN([C@@H](C)CO)C(=O)c2cccc(NC(=O)C3CC3)c2O[C@H]1CN(C)Cc1ccc(-c2ccccc2)cc1`, the cytotoxicity call was “inactive”.

`COc1ccc(OC)c(S(=O)(=O)N2[C@@H]3CC[C@@H](C3)[C@H]2c2nc3cccc(OCc4ccccc4)c3[nH]2)c1`: the cytotoxicity call was “inactive”.

Consider `C[C@H](CO)N1C[C@H](C)[C@@H](CN(C)S(=O)(=O)c2ccccc2F)Oc2cc(C#Cc3cccc(F)c3)ccc2S1(=O)=O`, for which the cytotoxicity call was “inactive”.

Regarding `C=CC[C@@H](CC(=O)N(CCO)Cc1ccccc1)C(=O)N[C@@H](COC(=O)[C@@H](CC=C)CC(=O)OC(C)(C)C)Cc1c[nH]c2ccccc12`, the cytotoxicity call was “inactive”.

For `Cc1noc(C)c1S(=O)(=O)Nc1ccc2c(c1)C(=O)N([C@H](C)CO)C[C@@H](C)[C@H](CN(C)CC1CCCCC1)OCCCC[C@@H](C)O2`, the cytotoxicity call was “inactive”.

As for `Cc1nc[nH]c1CN(C)[C@H](C)C(=O)N(C)C`, the cytotoxicity call is “inactive”.

For `C=CC(=O)Nc1ccccc1[C@@H](CCc1ccc(OC)c(OC)c1)OC(=O)[C@@H]1CCCCN1C(=O)C(=O)C(C)(C)CC`, the cytotoxicity call was “inactive”.

Turning to `C[C@@H]1CN([C@H](C)CO)C(=O)c2cc(NC(=O)Nc3ccc(F)cc3)ccc2O[C@H]1CN(C)Cc1ccc(Oc2ccccc2)cc1`, the cytotoxicity call is “active”.

In the case of `CC(/C=C/C(=O)NO)=C\c1ccccc1OCc1cn(-c2cccc(N(S(=O)(=O)c3ccc(C)cc3)S(=O)(=O)c3ccc(C)cc3)c2)nn1`, the cytotoxicity call was “active”.

With `Cc1ccccc1S(=O)(=O)N1C[C@@H](O)COC[C@H]2O[C@@H](CC(=O)N3CCC(Cc4ccccc4)CC3)CC[C@@H]21`, the cytotoxicity call was “inactive”.

For `C[C@H](CO)N1C[C@H](C)[C@H](CN(C)Cc2ccc(C(=O)O)cc2)Oc2ccc(NC(=O)Nc3cccc4ccccc34)cc2C1=O`, the cytotoxicity call was “inactive”.

Consider `C[C@@H]1CN([C@H](C)CO)S(=O)(=O)c2ccc(C#Cc3cccnc3)cc2O[C@@H]1CN(C)C(=O)CN(C)C`, for which the cytotoxicity call is “inactive”.

Regarding `CCCCC[C@@H](C)N`, the cytotoxicity call was “inactive”.

Turning to `COc1ccc(NC(=O)N(C)C[C@H]2Oc3ccc(NC(=O)C4CC4)cc3CC(=O)N([C@H](C)CO)C[C@@H]2C)cc1`, the cytotoxicity call is “inactive”.

Consider `Cc1cc(C)c2c(c1)[C@@H](N(Cc1cc(C(F)(F)F)cc(C(F)(F)F)c1)c1nnn(C)n1)CCCN2C[C@H]1CC[C@H](C(=O)O)CC1`, for which the cytotoxicity call is “active”.

In the case of `Cc1ccc(S(=O)(=O)N(C)C[C@@H]2Oc3ccc(NC(=O)Nc4ccc(C(F)(F)F)cc4)cc3C(=O)N([C@H](C)CO)C[C@H]2C)cc1`, the cytotoxicity call was “inactive”.

As to `O=C1CN(N=Cc2ccc([N+](=O)[O-])o2)C(=O)N1`, the cytotoxicity call was “active”.

In the case of `COc1ccc(cc1)S(=O)(=O)N1C[C@]2(C1)CN([C@@H](CO)c1c2c2ccc(cc2n1C)OC)C(=O)CN(C)C`, the cytotoxicity call was “inactive”.

For the compound `CN1CCN(C(=O)CC#N)CC1`, the cytotoxicity call is “inactive”.

On to `CCNC(=O)C[C@H]1CC[C@H]2[C@@H](COC[C@@H](O)CN2C(=O)Nc2c(C)noc2C)O1`, for which the cytotoxicity call was “inactive”.

For the compound `CCC[C@H](NC(=O)[C@@H]1[C@H]2CCC[C@H]2CN1C(=O)[C@@H](NC(=O)[C@@H](NC(=O)c1cnccn1)C1CCCCC1)C(C)(C)C)C(=O)C(=O)NC1CC1`, the cytotoxicity call is “active”.

Consider `CC(C)NC(=O)N(C)C[C@@H]1Oc2ccc(NS(=O)(=O)c3ccc(F)cc3)cc2C(=O)N([C@H](C)CO)C[C@H]1C`, for which the cytotoxicity call was “inactive”.

Take `C[C@@H]1CN([C@@H](C)CO)C(=O)c2cc(NC(=O)Nc3cccc4ccccc34)ccc2O[C@@H](C)CCCCO[C@H]1CN(C)CC1CC1`: the cytotoxicity call is “inactive”.
